Results from the emibetuzumab library of Makowski et al. (2022).
The list shows a part of the results. No count for the full screen is at hand.

B1: VH:VL chains; a variant is named by its letters at X, in order (parent)
chain 1: QVQLVQSGAEVKKPGASVKVSCKASGYTFTDYXMHWVRQAPGQGLEWMGXVNPNXXXTTYNQKFEGRVTMTTDTSTSTAYMELRSLRSDDTAVYYCARXNXLDXWGQGTTVTVSS
chain 2: DIQMTQSPSSLSASVGDRVTITCSVSSSVSSIYLHWYQQKPGKAPKLLIYSTSNLASGVPSRFSGSGSGTDFTLTISSLQPEDFATYYCQVYSGYPLTFGGGTKVEIK

Variants of: B1
Assay: yeast display scFab, FACS + sequencing
Conditions: with MET
Summary of the method: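 A yeast surface library of scFab variants carrying heavy-chain CDR mutations went through two magnetic enrichment rounds on Protein A beads coated with HGFR-Fc, then FACS. For sorting, cells were labelled for 3 h at room temperature with 1 nM HGFR-Fc and anti-Myc in PBSB containing 1% milk, and the top 50% of antigen-positive cells were gated. Input and round-3 sorted populations were deep sequenced in two replicates. A sequence was called an antigen binder if it appeared in both antigen-positive samples and a non-binder if it appeared only in the input.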

Variant | antigen binding call
YRAKGAWY | binds
YRKGGAWY | binds
YEKGGDVY | no binding
DGGTNDVD | no binding
DTKAASWV | no binding
VKGRADSF | no binding
YKKGSSLF | binds
YKERGDVF | no binding
VKKGSSLF | binds
VKKESSGF | no binding
YRKEAAWV | binds
YRTADDWV | no binding
YRKGGAWV | binds
SAEGGSSA | no binding
FGAKTASF | no binding
YRGGSDVA | binds
DRGRSDVA | no binding
YRAETDVA | no binding
YAAGGDVA | no binding
VRGGSDVA | no binding
YRAAGDVA | binds
YTAGSDVA | no binding
YRAGDDVA | binds

Variant | antigen binding call
VRAGDDVA | no binding
DAGGGAAV | no binding
AGGGNDWV | no binding
VAAKNDGA | no binding
VAKENAVA | no binding
YRKGSSGF | binds
YRKGSSLF | binds
YGKGTSGF | no binding
YRGASSWV | binds
YRGGASWV | binds
YTRGASWV | no binding
YTKAASWV | no binding
YETTDSWV | no binding
YAEATDLY | no binding
VTEGDSGV | no binding
VTTGSASF | no binding
DTEEGDWV | no binding
YTGTSASD | no binding
YRRGSAVD | binds
YRGEGASD | binds
YRRGDASD | binds
YRRGSASD | binds
DRRGDASD | no binding

Variant | antigen binding call
YTAAADLV | no binding
YETEGDVF | no binding
YRRGGASD | binds
DAGGGAVY | no binding
YRKGAALA | binds
YTGRAALA | no binding
YRKKGDLA | no binding
YRGKGSLA | binds
YRGRSALA | binds
YRGKGALA | binds
VTGTGDGV | no binding
AETKGAVA | no binding
DGGENAGD | no binding
VAGGDAVV | no binding
YRGKSALA | binds
FREGGAVS | no binding
FAAGGAWA | no binding
FAAGGAAS | binds
FRGGGAVS | binds
FRGGGSVS | binds
FAGGGFAV | no binding
FAGTSVGS | no binding
FAGGSFAS | binds

Variant | antigen binding call
FAAGSSGS | no binding
DTERDDAV | no binding
DGGTGDVF | no binding
FAGGGASD | no binding
FAGGGAGA | no binding
FAGGGAGS | binds
YTEEGDWV | no binding
SAAGGDVA chain 1 L45S | no binding
YEGGGDGD | no binding
YRKGSAGD | binds
YEKGGDVD | no binding
YRKGSALD | binds
YRRANFLD | no binding
YRKGTAGD | binds
YEKGGAGD | binds
YAGEGDGA | no binding
VTTADDWV | no binding
YRGKGVGV | no binding
DKGRSVGV | no binding
YKGRGVVV | binds
YKGRGVGV | binds
YKERDVGV | no binding
YKGKGVGV | binds

Variant | antigen binding call
SKEGGVGV | no binding
AARADDGS | no binding
SAAGGDGV chain 1 L45S | no binding
FRERGAGY | no binding
FRRGGAGD | binds
FTETGAGD | no binding
FGRGGVGD | no binding
FRRGGSVD | binds
FRERGAGD | binds
FTEEGAGD | no binding
FRRGGAVD | binds
VATGDFGV | no binding
YETETALY | no binding
SKGENALY | no binding
YKKTGDLY | no binding
YKAGGALY | binds
YKTGGALY | binds
VKTGGDVY | no binding
AARADDAV | no binding
SETGGAGD | no binding
YRTGGAWD | binds
YRTGGSGD | binds
DREEGSGD | no binding

Variant | antigen binding call
FATGGSGD | no binding
YRTGGAGD | binds
DATGGAGD | no binding
YRTGDSGD | binds
FTRTNFLS | no binding
VKEKGDVA | no binding
YKRRGSAA | binds
YAARGSAA | no binding
YTRAGSAA | no binding
YRGRSSAA | binds
YKARGSAA | binds
YRAKGSAA | binds
DAKTDDGV | no binding
DKEGGDGY | no binding
YGAAGSAA | binds
YTKRGSAA | no binding
YGGGGVAA | no binding
YTGRGSAA | binds
AREKGSAA | no binding
YGATSSLA | no binding
YRARSSAA | binds
YREKGSAA | binds
